Test: small-molecule microarray binders of probe aShh, primary screen, biochemical, biotinylated probe, 635/667 nm fluorescence (AID 1114);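 note: probe is biotin-labelled aShh protein from a stem cell growth factor screen; measures binding of labelled protein to compounds printed on the slide; score merges feature fluorescence at 667 nm with signal-to-noise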
Settings: higher = more signal

Point of comparison: COCCOC(=O)N1C(=O)[C@@]2(c3cc(C#CC4=CCCCC4)ccc31)[C@H](C(N)=O)[C@H]1C(=O)O[C@H](c3ccccc3)[C@H](c3ccccc3)N1[C@@H]2c1ccccc1OCCO, composite z-score 0.173. Against it:
- [N-]=[N+]=Nc1ccccc1C[C@]1(C(N)=O)N=C(c2ccc(OCCCO)cc2)O[C@H]1c1ccccc1N=[N+]=[N-] — lower, 0.162
- COc1cc(CO)cc(I)c1O[C@H]1C=C(C(=O)NCCO)C[C@@H](NCc2ccc(F)cc2)[C@@H]1O — lower, 0.0684
- CCCC[C@@H]1C[C@H]1[C@@H](NC(=O)c1cccs1)c1ccc(C(F)(F)F)cc1 — higher, 0.214
- O=C1OCCC=C[C@H]2OC34C=CCN(Cn5nnc6ccccc65)C(=O)[C@H]3N(CCCCCCO)C(=O)[C@@H]4C12 (stereo partly specified) — lower, -0.179
- Cc1ccc(S[C@]2(C(=O)O)CC(=O)N(Cc3cc(C(F)(F)F)cc(C(F)(F)F)c3)[C@@H]2c2ccc(CO)cc2)cc1 — lower, -0.0483
